# Screening data from PubChem.
# An excerpt weighted towards active compounds, which were near 3.1% of everything screened.
# Beta cell apopt – blocks beta cell apoptosis | INS-1E cytokine-induced death, ATP luminescence, 48 h; percent of positive-control rescue, neutral wells zero | protection from apoptosis, % (no concentration beside the values) | actives 0.8% (n = 300,000);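 active = Every replicate reaches about 75%, or at least half do and their mean reaches it too, limit read from the data; inconclusive = At least half of replicates reach the limit but their mean does not; inactive = Under half of replicates reach the limit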;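 note: 0% = cytokine-treated negative control wells and 100% = positive control rescue; higher means more ATP so stronger rescue from cytokine killing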
# PP1 inh – counter-screen for PP5 inhibitors: inhibitors of human PP1-alpha; purified PP1alpha, OMFP fluorescence; P62136; inhibition, % at 6.7 µM; actives 0.9% (n = 320,000);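 active = inhibition above the mean inhibition of all tested compounds plus 3 SD, computed separately for each screening campaign, cut at about 15% in these data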
# Target sequence (P62136 whole entry, looked up): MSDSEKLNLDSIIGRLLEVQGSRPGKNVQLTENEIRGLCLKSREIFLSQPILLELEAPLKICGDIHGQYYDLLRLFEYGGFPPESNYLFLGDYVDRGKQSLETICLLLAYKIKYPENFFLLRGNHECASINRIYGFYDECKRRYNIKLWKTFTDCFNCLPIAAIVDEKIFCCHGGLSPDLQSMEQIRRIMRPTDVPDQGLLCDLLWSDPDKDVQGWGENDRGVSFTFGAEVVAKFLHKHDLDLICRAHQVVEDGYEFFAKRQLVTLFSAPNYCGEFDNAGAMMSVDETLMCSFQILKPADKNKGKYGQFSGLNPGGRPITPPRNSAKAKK
# PP5 inh – inhibitors of human protein phosphatase 5 (PP5); P53041; purified PP5c, OMFP substrate fluorescence; inhibition, % at 6.7 µM; actives 0.18% (n = 320,000);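 active = inhibition above the campaign's mean inhibition across all tested compounds plus 3 SD, cut at about 9.5% in these data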;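 note: 0% = DMSO only and 100% = 100 µM cantharidin control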
# CSC inhib – cancer stem cell inhibition. cancer stem cell-like cells viability, luminescence. inhibition, % at 7.5 µM. actives 1.1% (n = 300,000); in the data active = inhibition above about 75%; inconclusive = no clear call, values can overlap the other calls; tested in HMLE shEcad cells
# SKKanGAS inh – SKKanGAS growth inhibition. actives 1.3% (n = 300,000). S. pyogenes SKKanGAS, kanamycin growth, BacTiter-Glo, 6 h. inhibition, % at 7.5 µM;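 active = mean replicate score, as percent of positive control median, at least 50; inconclusive = mean below 50 but one replicate at or above 50; inactive = mean and every replicate below 50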;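 note: strain carries kanamycin resistance gene driven by streptokinase promoter and grows in 40 µg/ml kanamycin; loss of luminescence reflects streptokinase promoter inhibition or plain growth inhibition; 0% = median of DMSO wells and 100% = positive control at its reference dose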
# * = called active by the depositor; ? = inconclusive; / = no result shown.
SMILES,Beta cell apopt,PP1 inh,PP5 inh,CSC inhib,SKKanGAS inh
COc1cc2nc(N3CCN(c4cc(C)ccc4C)CC3)nc(N)c2cc1OC,118*,12,4,106*,-6
COc1cccc2c1-c1c(O)cccc1C2=O,-5,0,-1,-4,0
CC(C)(C)OC(=O)[C@H]1[C@H](c2ccc([N+](=O)[O-])cc2)C2(C(=O)c3ccccc3C2=O)C2c3ccccc3C=NN21 (stereo not given in full),3,3,4,0,9
CCCCNC(=O)[C@H]1N2C(=O)c3c(ccc(OC)c3OC)C2SC1(C)C (stereo not given in full),1,0,-2,-9,-1
CC(=O)N(CCC(Cc1ccccc1)c1ccc2c(c1)OCO2)Cc1ccc(Cl)cc1 (stereo not given),0,9,2,-5,64*
O=[N+]([O-])c1ccccc1S(=O)(=O)NCCSCc1ccco1,-4,17*,4,-5,/
Cc1nn(-c2ccccc2)c(C)c1/C=N/NC(=O)c1cc(-c2cccs2)[nH]n1,37,-1,5,60,10
COc1ccccc1N=C1SC(C(=O)Nc2cccc(Cl)c2Cl)C(N)=C1C(N)=O (stereo not given),3,-1,2,79*,-4
CCCCn1c(N)c(N(CCOC)C(=O)C2CCN(C(=O)c3ccc(F)cc3)CC2)c(=O)[nH]c1=O,-2,-2,-3,-8,-6
c1ccc(-c2noc(-c3ccc4ccccc4c3)n2)nc1,15,6,3,19,22
N#C/C(=C(\O)Cc1ccccc1)c1nc2ccccc2[nH]1,9,-2,-1,-8,-1
O=Nc1c(O)c2ccccc2c2ccccc12,109*,3,3,122*,66*
C=CCn1c(=NC(=O)c2cc(-c3cccs3)nc3ccccc23)sc2cc(S(N)(=O)=O)ccc21,92*,16*,2,62,15
O=C(Nc1ccc(Cl)cn1)c1ccc2[nH]c(=O)c(=O)[nH]c2c1,-2,4,0,-5,-4
COc1ccc(-c2cc([C@H]3[C@@H]4C=CCC[C@@]4(C)C(=O)N3Cc3ccccc3)ccc2F)cc1OC,3,-1,2,91*,38
NC(=O)CN1C(=O)NC2(CCOc3ccccc32)C1=O (stereo not given),-2,-3,0,-12,0
O=C(N/N=C/c1c[nH]c2ccccc12)c1cc(-c2ccc3ccccc3c2)n[nH]1,19,-4,-3,68,95*
CN(C)c1ccc(C=Nc2ccc(N(C)C)cc2)cc1,16,0,2,2,-7
Cc1cc(C)c2nc(N3CCCC(C(=O)N4CCN(c5ncccn5)CC4)C3)sc2c1 (stereo not given),13,-4,1,75*,13
Cc1ccc(N=Nc2ccc(O)cc2)c(Br)c1,8,3,6,87*,7
O=[N+]([O-])c1cc(Cl)cc(/C=N\Nc2ccccn2)c1O,109*,-4,1,112*,102*
CC(=O)C(=Nc1ccc(Cl)cc1Cl)NNc1cccc(Cl)c1,4,-3,0,-12,52*
O=C(Nc1ccc(F)c(Cl)c1)Nc1csc2ccccc12,83*,-2,5,77*,95*
COc1cccc(C(=O)Nc2ccc(NC(=O)Cc3ccccc3)cc2)c1,/,17*,1,1,15
CCOc1ccc2c(c1)S/C(=C\c1cccs1)C(=O)N2,9,-3,0,10,1
SMILES,Beta cell apopt,PP1 inh,PP5 inh,CSC inhib,SKKanGAS inh
CCOc1ccc(S(=O)(=O)N/N=C(\C)c2ccc(OC)cc2OC)cc1,/,2,5,-1,-3
COc1cccc(NC(=O)Nc2nnc(Cc3ccc(F)cc3)s2)c1,-7,2,2,1,0
COc1cc(-c2nc3ccc4ccccc4c3c3c2CCC3)cc(OC)c1O,1,3,2,8,16
Oc1ccccc1/C=N/Nc1ncc(Br)cn1,87*,2,0,8,-20
Cc1cccc(NC(=O)CNC(=O)c2ccc(-n3cncn3)c([N+](=O)[O-])c2)c1C,4,-6,3,-14,25
O=c1[nH]c(=O)n([C@H]2C[C@H](O)[C@@H](CO)O2)cc1Br,-2,-5,0,-5,/
CCOc1ccccc1NC(=O)C(=O)N/N=C/c1cc(Br)ccc1O,88*,-2,1,-5,23
CC(C)(C)N(Cc1ccccc1)C(=O)COC(=O)c1cccc([N+](=O)[O-])c1,-2,3,2,-3,6
O=C(Nc1ccc(S(=O)(=O)N2CCOCC2)cc1)c1ccc(CN2CCc3ccccc3C2)cc1,123*,3,1,0,10
CCCn1c(NC(=O)c2ccccc2)nc2ccccc21,19,-2,1,4,69*
O=C(/C=C/c1cc([N+](=O)[O-])ccc1OC(F)F)Nc1cccc2ccccc12,-3,2,1,11,6
Cc1cccc(Nc2nc(N)c([N+](=O)[O-])c(N3CC(C)CC(C)C3)n2)c1 (stereo not given),?,4,6,105*,24
Cc1ccc(CNc2nc(-c3cccs3)nc3ccccc23)cc1,6,-3,2,92*,29
CC(C)Oc1cccc(C(=O)Nc2ccc(N3CCN(C)CC3)cc2)c1,-11,-4,2,26,0
Cc1cc(C)n(-c2nc(SCC(=O)Nc3nccs3)c3c4c(sc3n2)COC(C)(C)C4)n1,20,1,1,3,58*
CC(=O)N1c2ccc(S(=O)(=O)NCCC(=O)Nc3ccc(F)cc3C)cc2CC1C (stereo not given),/,8,-5,12,-14
CN1CCN(C(c2ccccc2)c2ccc(Cl)cc2)CC1 (stereo not given),6,1,1,0,/
CCOc1ccc2oc(C(=O)OCC(=O)N3CC(C)OC(C)C3)c(C)c2c1 (stereo not given),-5,3,0,1,/
CCc1ccc(CNC(=O)C2CCC(=O)N(CCc3ccc(Cl)cc3)C2)nc1 (stereo not given),-5,2,2,12,24
Cc1ccnc2nc(C(=O)OCC(=O)c3ccc(NC(=O)CC(C)C)cc3)nn12,-4,/,/,-8,/
COc1cccc(C(=O)Nc2ccccc2)c1,-7,0,3,1,-6
CCc1nnc(NC(=S)Nc2ccccc2)s1,5,2,0,-11,-3
Cn1c(=O)c(C(=O)CN2CCCc3ccccc32)c(N)n(Cc2ccccc2)c1=O,-2,3,4,-13,-2
O=c1cc(-c2ccccc2Cl)oc2ccc([N+](=O)[O-])c(O)c12,1,14,-1,37,87*
